# Source: PubChem BioAssay (The Scripps Research Institute Molecular Screening Center)
# ssDAF12 agonist: activates DAF-12 receptor from parasite S. stercoralis | HEK293 ssDAF-12/GRIP1 lit1-tk-luc reporter, luminescence; % of 3 µM dafachronic acid response | hit rate 1% among 370,000 | activation, % at 6.8 µM;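 active = activation above the mean over all tested compounds plus 3 SD, cut at about 0.9% in these data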;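 also: 0% = DMSO-only wells and 100% = 3 µM delta7-dafachronic acid wells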
# DAX1 inh-1: NR0B1 (DAX1) inhibition. HEK293 Gal4-DAX1 luciferase reporter, luminescence. inhibition, % at 6.75 µM. AID 504766. hit rate 0.99% among 340,000;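 active = inhibition above the mean over all tested compounds plus 3 SD, cut at about 4.2% in these data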;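 also: 0% = DAX1-transfected cells with DMSO and 100% = empty-vector control cells with DMSO; inhibition shows as a rise in luminescence from relieved DAX1 repression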
# Target sequence (P51843 207-470 limits assumed): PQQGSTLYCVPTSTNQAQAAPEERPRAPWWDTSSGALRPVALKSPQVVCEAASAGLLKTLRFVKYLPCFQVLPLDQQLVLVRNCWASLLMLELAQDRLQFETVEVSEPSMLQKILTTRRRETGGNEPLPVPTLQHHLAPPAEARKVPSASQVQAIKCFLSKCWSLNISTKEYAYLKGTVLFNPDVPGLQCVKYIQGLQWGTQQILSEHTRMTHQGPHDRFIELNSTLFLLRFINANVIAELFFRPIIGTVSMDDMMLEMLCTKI
# SMARCA2 act: SMARCA2 function activation, primary screen; MG213 cells, MMTV-luciferase reporter, dexamethasone, overnight; activation, % at 9.1 µM; hit rate 1% among 370,000; AID 652017; in the data active = activation above about 7.8%;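 also: 0% = vehicle wells and 100% = reference activator wells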
# hcDAF12 agonist: H. contortus DAF-12 activation, primary screen. activation, % at 6.8 µM. hit rate 1.4% among 370,000. HEK293 hcDAF-12 lit1-tk-luc reporter, luminescence; 0% DMSO, 100% Δ7-dafachronic acid;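 active = activation above the mean of all tested compounds plus 3 SD, cut at about 5.5% in these data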;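 also: 100% = response to 3 µM Δ7-dafachronic acid high control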
# DAX1 inh-2: inhibitors of DAX1 repression of SF-1 activated StAR promoter. HEK293T StAR-luciferase reporter, SF-1/DAX-1 repression relief. inhibition, % at 6.8 µM. hit rate 1.1% among 370,000. AID 652010;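 active = inhibition above the mean over all tested compounds plus 3 SD, cut at about 3.6% in these data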;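 also: 0% = DAX-1 cells with DMSO and 100% = cells lacking DAX-1 with DMSO; higher inhibition means more luminescence from relief of DAX-1 repression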
# hgDAF12 agonist: activates the H. glycines DAF-12 receptor ligand-binding domain; HEK293 GAL4-hgDAF12 UAS-luciferase reporter, agonist luminescence; normalized to butyrate control; activation, % at 6.8 µM; hit rate 1.8% among 370,000;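 active = activation above a cutoff set at the mean of all screened compounds plus 3 SD, cut at about 10% in these data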;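 also: 0% = DMSO wells and 100% = sodium butyrate wells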
# SMARCA2 conf: confirmation of SMARCA2 (BRM) function activators; shares compounds with SMARCA2 act; MG213 cells, MMTV-luciferase with dexamethasone, luminescence, overnight; MG213 cells expressing E1A, Rb sequestered; DMSO wells 0%, reference activator 100%; activation, % at 9.1 µM; hit rate 30% among 3,500; AID 652260;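 active = activation above its plate's cutoff, the mean activation of tested wells plus 3 SD, cut at about 7.9% in these data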
# VP16 Luc act: counter-screen for SMARCA2 activators: GAL4-VP16 luciferase reporter activation | shares compounds with SMARCA2 act | HEK293 GAL4-VP16 pG5luc reporter, luciferase luminescence; scaled: DMSO wells 0%, SAHA wells 100% | activation, % at 9.1 µM | hit rate 41% among 3,500 | AID 686939;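 active = activation above the solvent-only control well mean plus 3 SD, averaged across control plates, cut at about 5.2% in these data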
# * = called active by the depositor; x = no result shown. A selection: hits, their analogues and other compounds. The true share with any hit is near 4.8%.
SMILES,ssDAF12 agonist,DAX1 inh-1,SMARCA2 act,hcDAF12 agonist,DAX1 inh-2,hgDAF12 agonist,SMARCA2 conf,VP16 Luc act
COC(=O)Cn1c(CN2CCOCC2)nc2c1c(=O)n(C)c(=O)n2C,-1,2,8.3*,-1,0,0,1,-1
Cc1c(C(=O)N2CCCC2)c(S(=O)(=O)Nc2ccccc2)c(C)n1C,-1,2,14*,1,0,-1,-1,3
COC(=O)Cc1nnn2c1[C@H](C)[C@@H](OC)c1cccc(Cl)c1-2,-1,x,-6,-1,0,1,x,x
O=[N+]([O-])c1ccc(SCCc2ccccn2)cc1,-2,1,12*,2,0,3,1,2
Cc1cccc(OCc2n[nH]c(=S)n2-c2ccccc2)c1,-2,2,1,-1,-1,-2,x,x
O=C(N/N=C/c1c[nH]c2ccccc12)c1ccc(O)c(O)c1,0,1,-1,5,0,2,x,x
CC(=O)N1CCn2c3ccc(C)cc3c3cccc1c32,-1,3,8.4*,0,1,3,6,3
Cc1ccc(Cc2cnc(NC(=O)C3CCCO3)s2)cc1 (stereo unspecified),1.0*,1,8.8*,4,4,13*,10*,7.9*
O=C(CNC(=O)c1ccc2c(c1)OCO2)NCCOc1ccc(Cl)cc1,-1,0,-1,-1,-2,6,x,x
COC(=O)c1ccc(COc2cc(O)c3c(c2)OC(C)(C)CC3=O)cc1,-1,1,2,-1,0,1,x,x
O=C(NCc1ccc(Cl)cc1)C(=O)c1cn(CC(=O)N2CCOCC2)c2ccccc12,-1,0,0,-3,0,2,x,x
O=C(Nc1nncs1)C1COc2ccccc2O1 (stereo unspecified),0,1,9.0*,-1,1,4,4,5
Cc1ccc(NC(=O)CNc2cc(S(=O)(=O)N3CCOCC3)ccc2NCC2CCCO2)cc1F (stereo unspecified),-1,-2,-2,-2,-1,0,x,x
Cc1sc(=NC(=O)c2ccco2)n(C)c1-c1ccc(F)cc1,0,0,8.8*,5,2,10,14*,12*
O=C1NCCCC1C(=O)N/N=C/c1ccccc1 (stereo unspecified),-1,0,8.8*,0,1,1,1,1
C[C@H](NC(=O)c1nc[nH]c1C(=O)NCC(=O)OCc1ccccc1)C(=O)OC(C)(C)C,-1,3,0,0,1,0,x,x
Cc1noc(C)c1S(=O)(=O)N(CC(=O)NCc1ccc2c(c1)OCO2)c1ccc(C(C)C)cc1,-1,0,3,-1,0,1,x,x
c1ccc(-c2nc(-c3cccnc3)cs2)cc1,0,1,7,3,1,5,x,x
COc1cccc(CNC(=O)C2CCCN2S(=O)(=O)c2ccc3c(c2)C(C)(C)C(=O)N3C)c1 (stereo unspecified),-2,1,1,2,-1,-1,x,x
CCN(CC)c1ccc(/C=N/NC(=O)OC)c(O)c1,-1,0,3,-1,0,2,x,x
N#C/C(=C\c1ccc[nH]1)C(=O)Nc1ccccc1[N+](=O)[O-],0,1,11*,3,2,10,14*,6.1*
CCOc1cccc(OCCOCCOc2ccccc2C(C)=O)c1,-1,1,-3,-2,1,-3,x,x
CCS(=O)(=O)N1CCc2nc(-c3ccccc3)sc2C1,0,4.9*,8.1*,3,2,12*,8,11*
O=C(O)c1cc(N2CCOCC2)nc2ccccc12,-2,1,-2,-1,0,0,x,x
COc1ccccc1C(NC(=O)C1CCN(CCc2ccc(Br)cc2)CC1)c1ccccn1 (stereo unspecified),-1,x,6,-2,2,3,x,x
SMILES,ssDAF12 agonist,DAX1 inh-1,SMARCA2 act,hcDAF12 agonist,DAX1 inh-2,hgDAF12 agonist,SMARCA2 conf,VP16 Luc act
O=[N+]([O-])c1cccc(-c2noc(-c3cccs3)n2)c1,-1,3,11*,0,0,4,5,4
CCOC(CN=c1nc(N(C)C)ss1)OCC,-2,-2,14*,-2,-1,-3,5,5.7*
CCC(C)Nc1ccc(NC(C)CC)cc1 (stereo unspecified),x,-1,x,x,x,x,x,x
O=C(NCCc1ccccc1)C1CCCN1S(=O)(=O)c1cccc2nsnc12 (stereo unspecified),-1,0,-3,0,0,0,x,x
O=S(=O)(/N=C(/NC(=S)Nc1ccccc1)c1ccccc1)c1ccc(Cl)cc1,0,2,8.8*,4,1,10,9.2*,6.4*
COc1cc(NS(=O)(=O)c2ccc(C)cc2C)cc(OC)c1OC,-2,-3,-5,-4,-3,-8,x,x
CC(C)(C)C(=O)Nc1nc(C2CCCN2S(=O)(=O)c2ccc(Cl)cc2)cs1 (stereo unspecified),-1,0,0,-2,0,2,x,x
Nc1ccc2c(c1)C(=O)c1cc(N)c(Cl)cc1-2,0,-1,11*,2,0,10,11*,3
c1ccc(CNc2ncnc3c2cnn3-c2ccccc2)cc1,-2,0,4,-1,1,7,x,x
O=C(COc1ccc2c3c(c(=O)oc2c1)CCC3)NC1CCN(Cc2ccccc2)CC1,-2,1,-1,-1,0,-1,x,x
CNc1nc(-c2ccc3c(c2)CCN3C(=O)c2ccccc2F)c(C)s1,-1,-2,2,-1,-1,1,x,x
Cc1ccc(N=Nc2cc(C)ccc2O)c(C)c1,0,-2,2,1,1,2,x,x
O=C(CCC1CCN(Cc2ccccc2Cl)CC1)NC1CC1,-1,-1,3,-1,0,0,x,x
Cc1cccc(-c2nsc(SCC(=O)Nc3ccc4c(c3)OCO4)n2)c1,-1,0,9.7*,0,2,1,2,1
Cc1ccc(NC(=O)CSc2n[nH]c(-c3cccnc3)n2)c(Br)c1,-1,-1,-1,-1,0,4,x,x
Nc1nc(N)c2sc3nc4c(cc3c2n1)CCC4,-1,2,8.1*,1,1,5,11*,5.1*
